Our source for the growth values is the supplement of paper PMC9262897, “Low-cost anti-mycobacterial drug discovery using engineered E. coli” (Nature Communications, 2022).

Assay in all cases: growth (OD600 after 10 h); higher = more growth (less inhibition)
Experiment [1] concerns E. coli TESEC Alr+ wild-type control. As to conditions: compound 0.1 mM; raw OD600 reference: median of DMSO wells 0.241, cell-free background 0.041. The protocol: (§1)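 TESEC Mtb Alr E. coli, or the Alr+ wild-type control, in 384-well plates with Prestwick library compounds at 0.1 mM and 1% DMSO, across arabinose induction levels of 1E3 to 1E7 nM. Growth is read as OD600 after 10 h at 37 °C in triplicate biological replicates.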

In experiment [2] the test system is E. coli TESEC Mtb Alr. The settings on record: compound 0.1 mM. Here is the method:
as §1

The subject of experiment [3] is E. coli TESEC Mtb Asd. As to conditions: compound 0.1 mM. The protocol:
(§2)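 TESEC E. coli strains in which the native enzyme is deleted and replaced by arabinose-inducible Mtb Asd, DapB, CysH or TrpD, each grown in its selective medium. Strains were screened against the Prestwick library at 0.1 mM and 1% DMSO in 384-well format at low and high arabinose induction. Growth is read as OD600 after 10 h in triplicate.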

The subject of experiment [4] is E. coli TESEC Mtb DapB. The settings on record: compound 0.1 mM. The protocol: as §2
Experiment [5] relates to E. coli TESEC Mtb Alr. As to conditions: compound 0.1 mM. Here is the method: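 TESEC Mtb Alr E. coli (ΔaraC ΔtolC ΔentC Δalr ΔdadX, arabinose-inducible Mtb Alr) or the Alr+ wild-type control strain, grown in defined M9-fructose medium without D-alanine in 96-well plates with Prestwick library compounds at 0.1 mM and 1% DMSO. Low Alr induction is 0.1 µM arabinose and high induction is 10 mM arabinose.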
This is another data set of the same source.

[6] abbreviates: arabinose 1000 nM, raw OD600 reference: median of DMSO wells 0.294, cell-free background 0.041.
The mark [7] stands for this setting: arabinose 10000 nM, raw OD600 reference: median of DMSO wells 0.264, cell-free background 0.041.
The mark [8] stands for this setting: arabinose 100000 nM, raw OD600 reference: median of DMSO wells 0.201, cell-free background 0.041.
Setting [9] is: arabinose 1000000 nM, raw OD600 reference: median of DMSO wells 0.193, cell-free background 0.041.
The mark [10] stands for this setting: arabinose 10000000 nM, raw OD600 reference: median of DMSO wells 0.146, cell-free background 0.041.
Where [11] appears, read: arabinose induction (level): High, raw OD600 reference: median of DMSO wells 0.331, cell-free background 0.041.
Where [12] appears, read: arabinose induction (level): Low, raw OD600 reference: median of DMSO wells 0.417, cell-free background 0.041.
[13] abbreviates: arabinose induction (level): High, raw OD600 reference: median of DMSO wells […], cell-free background 0.041.
[14] abbreviates: arabinose induction (level): Low, raw OD600 reference: median of DMSO wells 0.227, cell-free background 0.041.
[15] abbreviates: arabinose 100 nM, raw OD600 reference: median of DMSO wells 0.413, cell-free background 0.052.
[16] abbreviates: arabinose 10000000 nM, raw OD600 reference: median of DMSO wells […], cell-free background 0.052.

SMILES strings stand for the structures. Counter-ions that a name gives are not always drawn. ± gives the standard deviation of the averaged measurements.

For the compound `O=C(Nc1ccc([N+](=O)[O-])cc1Cl)c1cc(Cl)ccc1O` [Niclosamide], the growth in experiment [1] was 0.0431 ± 0.00067; in experiment [2] (setting [6]) it was 0.0406 ± 0.001; in experiment [2] (setting [7]) it was 0.0492 ± 0.0021; in experiment [2] (setting [8]), 0.0408 ± 0.0001; in experiment [2] (setting [9]), 0.03973 ± 0.00035; in experiment [2] (setting [10]) it was 0.0404 ± 0.00042. In addition, the growth in experiment [3] (setting [11]) was 0.0715 ± 0.017; in experiment [3] (setting [12]), 0.225 ± 0.037; in experiment [4] (setting [13]), 0.174 ± 0.012; in experiment [4] (setting [14]), 0.193 ± 0.043; in experiment [5] (setting [15]), 0.0618 ± 0.0064; in experiment [5] (setting [16]) it was 0.0616 ± 0.00076.
Take `NC[C@H]1O[C@H](O[C@H]2[C@H](O[C@@H]3O[C@H](CO)[C@@H](O)[C@H]3O)[C@@H](O)[C@H](N)C[C@@H]2N)[C@H](N)[C@@H](O)[C@@H]1O` [Ribostamycin sulfate salt]: the growth is 0.238 ± 0.011 in experiment [1]; 0.286 ± 0.0099 in experiment [2] (setting [6]); 0.269 ± 0.0065 in experiment [2] (setting [7]); 0.182 ± 0.025 in experiment [2] (setting [8]); 0.201 ± 0.015 in experiment [2] (setting [9]); 0.138 ± 0.0082 in experiment [2] (setting [10]). The growth was found to be 0.37 ± 0.013 in experiment [3] (setting [11]); 0.458 ± 0.012 in experiment [3] (setting [12]); 0.218 ± 0.023 in experiment [4] (setting [13]); 0.226 ± 0.016 in experiment [4] (setting [14]); 0.42 ± 0.011 in experiment [5] (setting [15]); 0.366 ± 0.012 in experiment [5] (setting [16]).
`CN1CCOC(c2ccccc2)c2ccccc2C1` (configuration not stated) [Nefopam hydrochloride]: the growth turned out to be 0.218 ± 0.0081 in experiment [1]; 0.294 ± 0.0068 in experiment [2] (setting [6]); 0.263 ± 0.003 in experiment [2] (setting [7]); 0.185 ± 0.012 in experiment [2] (setting [8]); 0.157 ± 0.0087 in experiment [2] (setting [9]); 0.157 ± 0.0035 in experiment [2] (setting [10]). The growth is 0.187 ± 0.03 in experiment [3] (setting [11]); 0.401 ± 0.045 in experiment [3] (setting [12]); 0.186 ± 0.006 in experiment [4] (setting [13]); 0.243 ± 0.036 in experiment [4] (setting [14]); 0.413 ± 0.014 in experiment [5] (setting [15]); 0.327 ± 0.021 in experiment [5] (setting [16]).
`CC[C@H]1OC(=O)[C@H](C)[C@@H](O[C@H]2C[C@@](C)(OC)[C@@H](O)[C@H](C)O2)[C@H](C)[C@@H](O[C@@H]2O[C@H](C)C[C@H](N(C)C)[C@H]2O)[C@](C)(O)C[C@@H](C)C(=O)[C@H](C)[C@@H](O)[C@]1(C)O` [Erythromycin]: the growth amounted to 0.04107 ± 0.00038 in experiment [1]; 0.0413 ± 0.0016 in experiment [2] (setting [6]); 0.03973 ± 5.8e-05 in experiment [2] (setting [7]); 0.0421 ± 0.0013 in experiment [2] (setting [8]); 0.0401 ± 0.0001 in experiment [2] (setting [9]); 0.0414 ± 0.00076 in experiment [2] (setting [10]). The growth in experiment [3] (setting [11]) is 0.0563 ± 0.0023; in experiment [3] (setting [12]), 0.0536 ± 0.0019; in experiment [4] (setting [13]), 0.04857 ± 0.00045; in experiment [4] (setting [14]), 0.052 ± 0.0057; in experiment [5] (setting [15]) it was 0.0567 ± 0.0002; in experiment [5] (setting [16]) it was 0.05153 ± 0.00031.
As for `Cc1ccccc1C(OCCN(C)C)c1ccccc1` (configuration not stated) [Orphenadrine hydrochloride], the growth in experiment [1] worked out at 0.208 ± 0.013; in experiment [2] (setting [6]), 0.26 ± 0.024; in experiment [2] (setting [7]) it was 0.266 ± 0.015; in experiment [2] (setting [8]), 0.189 ± 0.0084; in experiment [2] (setting [9]), 0.148 ± 0.0039; in experiment [2] (setting [10]), 0.159 ± 0.0037. The growth was found to be 0.18 ± 0.015 in experiment [3] (setting [11]); 0.383 ± 0.063 in experiment [3] (setting [12]); 0.19 ± 0.0094 in experiment [4] (setting [13]); 0.241 ± 0.021 in experiment [4] (setting [14]); 0.412 ± 0.013 in experiment [5] (setting [15]); 0.321 ± 0.029 in experiment [5] (setting [16]).
For `CCC(C)(CN(C)C)OC(=O)c1ccccc1` (configuration not stated) [Amyleine hydrochloride], the growth in experiment [1] came to 0.233 ± 0.0066; in experiment [2] (setting [6]), 0.252 ± 0.052; in experiment [2] (setting [7]), 0.266 ± 0.0091; in experiment [2] (setting [8]), 0.183 ± 0.011; in experiment [2] (setting [9]), 0.173 ± 0.0043; in experiment [2] (setting [10]) it was 0.142 ± 0.0057. For the same compound, the growth stood at 0.26 ± 0.076 in experiment [3] (setting [11]); 0.435 ± 0.058 in experiment [3] (setting [12]); 0.195 ± 0.027 in experiment [4] (setting [13]); 0.209 ± 0.0057 in experiment [4] (setting [14]); 0.411 ± 0.0066 in experiment [5] (setting [15]); 0.333 ± 0.021 in experiment [5] (setting [16]).
